Laboratory results taken from PubChem BioAssay (NCATS).
Records with an inconclusive call do not appear. Calls of active or inactive are those of the source. Calls follow the shape of the dose curve; as a rule, active = well fitted inhibition curve with a large enough effect; inconclusive = small, poorly fitted or top-dose-only effect; inactive = flat fitted curve, though single readings scatter.

Tested on: Zika virus NS2B-NS3 protease
Test: Primary screen GU AMC qHTS for Zika virus inhibitors (AID 1347154);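 also: 0% = no-inhibitor control and -100% = no-enzyme control; nearly all actives have a fitted effect of over 70% in size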
Conditions: Zika NS2B-NS3 unlinked protease, AMC fluorogenic substrate; series mostly up to 54.1 µM; activity change, negative = inhibition: at the top concentration
Summary of the method: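 Unlinked Zika NS2B hydrophilic domain–NS3 protease complex at 25 nM in 10 mM Tris-HCl pH 8.0, 0.01% Tween 20, with an AMC peptide substrate. Fluorescence change (340/450 nm) over 15 min at room temperature, normalized to controls, fitted to 4-parameter Hill.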

Which “activity change, negative = inhibition” value does the source give for NCCNCCNCCN here?
The value was -1.9% (inactive).

With COc1ccc2cc1Oc1cc3c(cc1OC)CC[N+](C)(C)[C@H]3Cc1ccc(cc1)Oc1c(OC)c(OC)cc3c1[C@@H](C2)[N+](C)(C)CC3 as the molecule, how does the “activity change, negative = inhibition” value read?
Its value is -6.85% (inactive).

Which “activity change, negative = inhibition” value does the source give for CC(C)(C)[C@]1(O)CCN2C[C@H]3c4ccccc4CCc4cccc(c43)[C@@H]2C1 here?
Its value is -0.173% (inactive).

How did the “activity change, negative = inhibition” value turn out when CC(=O)Oc1ccc(C2(c3ccc(OC(C)=O)cc3)C(=O)Nc3ccccc32)cc1 was run?
The value was 0.223% (inactive).

For O=C1NS(=O)(=O)c2ccccc21, which “activity change, negative = inhibition” value is on record?
Its value is -1.96% (inactive).

How did the Potency turn out when C=CCn1c(=O)n([C@@H]2O[C@H](CO)[C@@H](O)[C@H]2O)c2nc(N)[nH]c(=O)c21 was run?
Its Potency is “inactive”.

COc1ccccc1O was tested. Which “activity change, negative = inhibition” value did it give?
The value was -0.641% [at 104 µM] (inactive).

With CC(=O)Nc1ccc(/C=N/NC(N)=S)cc1 as the molecule, how does the “activity change, negative = inhibition” value read?
Its value is -7.49% (inactive).

How did the Potency turn out when NC(=O)N/N=C/c1ccc([N+](=O)[O-])o1 was run?
The Potency was “inactive”.

Which “activity change, negative = inhibition” value does the source give for Cc1cc(CC(=O)O)n(C)c1C(=O)c1ccc(Cl)cc1 here?
Its value is -8.16% (inactive).

How did the “activity change, negative = inhibition” value turn out when O=c1cc[nH]c(=S)[nH]1 was run?
The value was 0.607% (inactive).

For C[C@H](N)[C@H](O)c1cccc(O)c1, which “activity change, negative = inhibition” value is on record?
Its value is -7.15% (inactive).

Which Potency does the source give for c1ccc2c(CC3=NCCN3)cccc2c1 here?
The Potency was “inactive”.

O=C(Oc1ccccc1C(=O)O)c1ccccc1O was tested. Which “activity change, negative = inhibition” value did it give?
The value was -14.4% (inactive).

With Nc1ccc(S(=O)(=O)Nc2ccccc2)cc1 as the molecule, how does the “activity change, negative = inhibition” value read?
The value was 1.85% (inactive).

For COC(=O)[C@H]1[C@H]2C[C@@H]3c4[nH]c5cc(OC)ccc5c4CCN3C[C@H]2C[C@@H](OC(=O)COc2ccc(OC)cc2)[C@@H]1OC, which “activity change, negative = inhibition” value is on record?
Its value is -1.74% (inactive).

O=C(O)Cc1sc(-c2ccccc2)nc1-c1ccc(Cl)cc1 was tested. Which “activity change, negative = inhibition” value did it give?
The value was -6.46% (inactive).

For CO/N=C(\C(=O)N[C@@H]1C(=O)N2C(C(=O)O)=C(CSc3nc(=O)c(O)nn3C)CS[C@H]12)c1csc(N)n1, which “activity change, negative = inhibition” value is on record?
Its value is 1.5% (inactive).

With CN1[C@@H]2CC(OC(=O)[C@H](CO)c3ccccc3)C[C@H]1[C@@H]1O[C@@H]12 (some centres undefined) as the molecule, how does the “activity change, negative = inhibition” value read?
The value was 3.24% (inactive).
